Measurements from PubChem BioAssay AID588790 (National Center for Advancing Translational Sciences (NCATS), 2011).
About 85 (7%) of roughly 1,200 compounds were called active. Where a call stands in place of a potency, no number is given. The call rests on the fitted dose curve. The full list was thinned out, with actives kept by preference.

molecular target: Beta-2 adrenergic receptor (Homo sapiens) (UniProt P07550); experiment: qHTS assay of beta-arrestin-biased ligands of beta2-adrenergic receptor: Hit Validation with GloSensor; conditions: W9-Glo22F cells, GloSensor cAMP luminescence, beta2AR agonism; activation: at 46.1 µM (top of the series)
Sequence (P07550 whole entry, looked up): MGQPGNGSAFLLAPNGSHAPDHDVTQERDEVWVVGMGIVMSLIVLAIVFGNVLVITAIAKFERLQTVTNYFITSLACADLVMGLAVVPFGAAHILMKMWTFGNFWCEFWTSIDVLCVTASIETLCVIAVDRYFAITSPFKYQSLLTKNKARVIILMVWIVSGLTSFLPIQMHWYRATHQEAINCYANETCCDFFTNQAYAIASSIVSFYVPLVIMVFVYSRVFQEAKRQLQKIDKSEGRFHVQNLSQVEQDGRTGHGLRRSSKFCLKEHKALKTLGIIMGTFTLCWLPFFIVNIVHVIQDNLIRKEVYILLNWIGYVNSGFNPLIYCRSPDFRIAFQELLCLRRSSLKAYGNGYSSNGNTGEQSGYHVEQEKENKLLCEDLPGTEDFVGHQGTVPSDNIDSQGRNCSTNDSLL
From the text: The concept of biased agonism is an emerging concept of molecular pharmacology which proposes that seven transmembrane receptors (7TMRs) or G protein-coupled receptors (GPCRs), exist in multiple signaling conformations and complexes and that ligands (either agonists or antagonists) can induce signaling biased responses for distinct signal transduction cascades.
Furthermore, accumulating evidence over the last decade has drawn attention to a novel function of beta-arrestins as signal transducers that scaffold various signaling molecules upon activation of 7TMRs. […] This beta-arrestin-biased signaling presumably leads to distinct physiological outcomes from those by G protein activation.
Additionally, the active receptor conformations which […] on this beta-arrestin signaling are likely different from those activating G protein signaling
The goal of this screening project is to discover and optimize novel beta-arrestin-biased ligands for beta2-AR signaling. A luminescent cell-based assay for beta2-AR-mediated agonism, known as the Tango assay, has been validated in which ligand binding of a recombinant beta2-AR and subsequent recruitment of a recombinant beta-arrestin lead to the release of the transcriptional activator tTA, which upregulates transcription of a tTA-responsive luciferase gene. […] After compounds were identified in this primary screen, they were tested in a counter screen that used luminescence as measure through the GloSensor reagent.
NIH Molecular Libraries Probe Production Network [MLPCN]
NIH Chemical Genomics Center [NCGC]
PI: Bryan Roth (UNC) and Bob Lefkowitz (Duke)
2 uL of W9-Glo22F cells are dispensed into a white 1536-well plate. They are incubated overnight at 37 deg C at 5% CO2. 23 nL of compounds and controls are pinned into the wells. Then 2 uL of GloSensor is added and the plate is incubated for 10 min at room temperature.The plates are then read on the ViewLux for luminescence.
Potency means the concentration at half of the fitted maximal effect.

SMILES	Potency
CC(C)Oc1ccc(/C=N/NC(N)=S)cc1	inactive
C/C(=N\NC(=S)NC(C)C)c1ccc(Cl)s1	inactive
Cc1cc(/C=N/NC(N)=S)c(C)n1-c1ccc(Cl)cc1	inactive
Cc1ccc(-n2c(SCC(=O)NCc3ccco3)nc3c(sc4ccccc43)c2=O)cc1	inactive
O=C(COc1ccc2ccccc2c1)Nc1ccc(Br)cc1C(=O)O	inactive
C=CCNC(=S)N/N=C(\C)c1cccc(OC)c1	inactive
FC(F)(F)c1cc(Nc2ccccc2)nc(-c2ccccn2)n1	18.4 µM (active)
O=[N+]([O-])c1cc([N+](=O)[O-])c2cc3ccccc3nc2c1	inactive
Cc1ccc2nc(C)c(C(=O)N/N=C/c3cccs3)n2c1	inactive
NNc1ccc(Cl)nn1	inactive
CC(CCc1ccccc1)NCC(O)c1cccc([N+](=O)[O-])c1 (stereo not given)	0.0206 µM (active)
COc1cccc(OCC(=O)Nc2c3c(nn2-c2ccc(F)cc2)CS(=O)(=O)C3)c1	inactive
COc1cc(/C=N/NC(=O)c2cncc(Br)c2)cc([N+](=O)[O-])c1O	inactive
COc1ccc(CN=C2NN=C(c3ccccc3)CS2)cc1	inactive
CCCNC(=O)COc1ccc2c(=O)c(Oc3ccccc3F)coc2c1	inactive
O=C(c1ccccc1)c1ccc2nc(-c3ccco3)c(-c3ccco3)nc2c1	32.6 µM (active)
O=C(Oc1c(Cl)cc(Cl)c2cccnc12)c1ccco1	inactive
COC(=O)c1cc2sc(Cl)cc2n1CC(=O)Nc1ccc(OC)c(OC)c1OC	inactive
Fc1ccccc1/C=N/n1cc(-c2ccccc2)[nH]c1=S	inactive
Cc1ccnc(NC(=O)c2c(-c3ccccc3Cl)noc2C)c1	inactive
O=C(Oc1c(-c2ccco2)oc2ccccc2c1=O)c1cccnc1	32.6 µM (active)
C/C(=N\NC(=O)c1c[nH]c2ccccc12)c1ccc(C)s1	inactive
C=CCn1c(CSc2nc3ccccc3s2)n[nH]c1=S	25.9 µM (active)
O=C(O)/C=C/c1nc(-c2ccccc2)n2ccccc12	25.9 µM (active)

SMILES	Potency
CC(=C/c1ccccc1)/C=N/n1c(C)n[nH]c1=S	25.9 µM (active)
COC(=O)COc1cccc2c(=O)n(CC(=O)Nc3ccc4c(c3)OCCO4)ccc12	inactive
CC(C)NC(=S)N/N=C/c1cccs1	inactive
C[C@H](NC(=O)c1ccccc1)C(=O)Nc1nc(-c2ccccn2)cs1	inactive
CCC(C(=O)Nc1cc(C)nn1-c1nc(C)cc(C)n1)c1ccccc1 (stereo not given)	18.4 µM (active)
COc1ccc(NC(=S)N2CCc3ccccc3C2)cc1	inactive
COc1cc2c(cc1OC)C(c1cc3ccccc3oc1=O)=NC(C)(C)C2	23.1 µM (active)
CC1=C(C)/C(=N\OS(=O)(=O)c2ccc(C)cc2)C=CC1=O	inactive
COc1cccc(NC(=S)N/N=C2\CC(C)(C)Oc3ccc(O)cc32)c1	25.9 µM (active)
O=C(CC(c1ccco1)S(=O)(=O)c1ccccc1)c1ccccc1 (stereo not given)	inactive
S=c1nc(-c2ccccc2)[nH]c2ccc(Br)cc12	inactive
O=C(O)/C(=C\c1ccco1)NC(=O)c1ccccc1	inactive
CN1CCN(C(=S)NC(=O)c2ccc(Br)cc2)CC1	10.3 µM (active)
Cc1cccnc1NCc1ccc(O)c2ncccc12	inactive
NC(=S)N/N=C/c1ncc(C(F)(F)F)cc1Cl	inactive
CN(c1ccccc1)S(=O)(=O)c1ccc(C(=O)Nc2nccs2)cc1	inactive
COc1cc(OC)c(NS(=O)(=O)c2cc(C(=O)OC(C)C(=O)NC3CC3)c(Cl)cc2Cl)cc1Cl (stereo not given)	inactive
Cc1noc(C)c1COc1cccc(C(=O)Nc2ccccc2N2CCOCC2)c1	inactive
S=C(Nc1ccccc1)Nc1nc2ccccc2n1CCOc1ccc(Br)cc1	inactive
COc1ccc(CNc2nc(SCC(=O)NCc3ccco3)nc3ccccc23)cc1	inactive
CCCOCc1ccc(O)c2ncccc12	inactive
COc1ccccc1N1CCN(C(=O)c2cc3ccccc3[nH]2)CC1	inactive
C/C(=N\NC(=S)NC(C)C)c1ccccc1OC(F)F	inactive
CCCCCC(=O)Nc1cccc(C2=NOC3(C2)C[C@@H](C(N)=O)N(C(=O)CC(c2ccccc2)c2ccccc2)C3)c1 (stereo not given in full)	inactive

SMILES	Potency
C/C(=N\NC(=S)NC1CCCCC1)c1ccc(O)cc1	6.51 µM (active)
CCNC(=S)N/N=C/c1sccc1C	inactive
COc1cc2c(cc1OC)C(C)N(C(=O)Cn1ncc3c1-c1cc(C)ccc1OC3)CC2 (stereo not given)	inactive
C[C@@H](NC(=O)c1coc(=O)c(Br)c1)c1ccccc1	inactive
CCOC(=O)c1c(NC(=O)CSc2cccc[n+]2[O-])sc(C(=O)Nc2ccccc2)c1C	inactive
CCC(NC(C)C)C(O)c1ccc(O)c(O)c1 (stereo not given)	0.0065 µM (active)
Cn1c(O)c(/C=N/NC(=O)c2cc3ccccc3cc2O)c2ccccc21	inactive
COc1cc(C(c2nnnn2C(C)(C)C)N2CCN(C)CC2)cc(OC)c1OC (stereo not given)	inactive
COc1ccc(C(C)NC(=O)c2ccc(Br)cc2)cc1OC (stereo not given)	inactive
NC(=S)N/N=C/c1ccc(-c2ccc([N+](=O)[O-])cc2)o1	inactive
CC(=O)Nc1ccc(S(=O)(=O)N2CCC(c3nnc(-c4ccc(C)cc4)o3)CC2)cc1	inactive
Cc1ccccc1-c1nc2c3ccccc3nc(=S)n2[nH]1	inactive
O=c1[nH]c(CSc2ccccn2)nc2c1cnn2-c1ccccc1	11.6 µM (active)
N=c1n(Cc2ccccc2)c2ccccc2n1Cc1ccccc1	inactive
Cc1nc2ccccc2c(=O)n1N	inactive
C/C(=N\NC(=S)NC(C)C)c1ccccc1	inactive
Nc1c(Cl)ncnc1N/N=C/c1ccc2ccccc2n1	inactive
NC(=S)N/N=C1\CC(c2ccc3c(c2)OCCCO3)Oc2ccc(F)cc21 (stereo not given)	11.6 µM (active)
NC(=S)N/N=C/c1ccccc1OC(=O)c1cc2ccccc2oc1=O	inactive
CCc1n[nH]c(=S)n1/N=C/c1ccc(N(CC)CC)cc1	inactive
CCCc1cc(SCC(=O)Nc2c(C)n(C)n(-c3ccccc3)c2=O)n2c(nc3ccccc32)c1C#N	inactive
NS(=O)(=O)c1ccc(CCNC(=O)CSc2ccc(Cl)cc2)cc1	inactive
